Drawing on article PMC5540273 (PLoS ONE, 2017), this text covers Kd for 17 compounds.

Bounds are passed on as bounds.
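Note: kd values determined as follow-up on hits from a single-replicate KINOMEscan panel screen.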

One assay concerns PRKX.
In turn, `Cc1ccc(NC(=O)Nc2cccc(Cl)c2)cc1-c1ccc(C(=O)Nc2ccncc2)cc1` [GSK1398468] had a Kd of 7400 nM.

`CCn1c(-c2ccccn2)nc2cnccc21` [SB-736398] yielded a dissociation constant (Kd) above 10000 nM.

For `CC1=C(C(=O)Nc2cc3cn[nH]c3cc2F)C(c2ccc(C(F)(F)F)cc2)CC(=O)N1` (stereo not shown) [GSK429286], the dissociation constant (Kd) was 350 nM. In other words, the sub-micromolar range.

The next assay has as its system RAF1.
For `CN(C)CCN(C)C(=O)c1cc(-c2ccncc2)c(-c2ccc(Cl)c(O)c2)o1.Cl.Cl` [SB-710397], binding was put at a Kd of 650 nM.

`COC(=O)c1c(-c2ccccc2)c2cc(OC)ccc2c(=O)n1Cc1ccccc1` came in with a Kd of 390 nM.

`Cc1cccc(-c2nc(-c3ccc(S(C)(=O)=O)cc3)sc2-c2ccnc(NCCc3ccccc3)c2)c1`: the Kd is 150 nM.

In turn, `Cl.O=C(Nc1cccc(-c2nn3ncccc3c2-c2ccnc(Nc3cccnc3)n2)c1)c1c(F)cccc1F` [GSK312879] gave a Kd of 430 nM.

`CC(=O)Nc1nc2cnc(Nc3cc(NC(=O)c4cccc(CCC#N)c4)ccc3C)nc2s1` came in with a Kd above 10000 nM.

`Cc1ccc(NC(=O)Nc2cccc(Cl)c2)cc1-c1ccc(C(=O)Nc2ccncc2)cc1` [GSK1398468] gave a Kd of 180 nM. In other words, the sub-micromolar range.

As for `COC(=O)c1c(-c2ccccc2)c2cc(C(=O)O)ccc2c(=O)n1Cc1ccccc1`, binding was characterised by a dissociation constant (Kd) of 170 nM. This Kd and that of the compound before are within 1.5-fold of each other.

Consider `Cc1cccc(-c2nc(C)cc(Nc3ccncc3)n2)n1` [GSK257997], for which the dissociation constant Kd is above 10000 nM.

Regarding `Cc1ccc(NC(=O)Nc2cc(C(C)(C)C)nn2-c2ccccc2)cc1` [GSK1014915], the Kd amounted to 270 nM. This counts as sub-micromolar.

A further assay relates to RIOK2.
The compound `O=S(=O)(c1ccc(-c2ccnc3[nH]ccc23)cc1)N1CCCC1` [GSK846226] returned a dissociation constant (Kd) of 960 nM.

Turning to `Cc1cc(-c2ccc3c(c2)CC[C@@H](N[C@@H](C)c2ccccc2)C3)cnc1N.Cl` [GW412617], the Kd amounted to 650 nM.

For `Clc1cc(Cl)cc(Nc2ccnc(Nc3cc(Cl)cc(Cl)c3)n2)c1` [GSK175726], the dissociation constant (Kd) was 150 nM.

The test system of the next assay is RIOK3.
Compound `Cc1ccc(C(=O)Nc2ccc(Nc3ccnc4cc(-c5ccccn5)ccc34)cc2O)cc1.Cl` [GW440146] came in with a dissociation constant Kd above 10000 nM.

`O=S(=O)(c1ccc(-c2ccnc3[nH]ccc23)cc1)N1CCCC1` [GSK846226] came in with a Kd of 540 nM.

Regarding `COc1cc2ncn(-c3cc(OCC4CCCO4)c(C(N)=O)s3)c2cc1OC` (stereo not shown) [GSK204607], the Kd turned out to be 670 nM. The Kd values of the last two compounds are within 1.5-fold of each other.

`COc1cccc(-c2cc(-c3c[nH]nc3-c3ccccn3)ccn2)c1` [GW680338] yielded a dissociation constant (Kd) of 9600 nM.

As a reminder, the Kd is a measure of binding affinity in units of concentration. A lower Kd goes with tighter binding.
